The panel holds about 83,000 compounds, 20% with a hit somewhere; the sample as a whole holds those more often.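 How to read the values: 0–100, growth inhibition (40 = 60% inhibited); 0, no net growth; -100 to 0, cell death (-40 = 40% of starting cells died; -100 = all dead).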 Unmarked numbers belong to inactive results. Active and inactive are the calls of the source. How the source made its calls: active means growth percent below 10; inactive means the rest.

This assay relates to MDA-MB-468 breast. The assay can be described thus: NCI-60 one-dose screen, 48 h (100 = growth as untreated, 0 = no growth, -100 = all killed). To be noted: 10 µM unless noted.
On to `Fc1ccc(Oc2ccc(Nc3ncnc4onc(-c5ccccc5)c34)cc2)cc1`, for which the growth was 101%.

`NC(=S)N/N=C/c1ccc(Cl)s1`: the growth was 98.8%.

Take `Cc1c(C(N)=O)sc2ncn(CC(=O)Nc3ccc(Cl)cc3)c(=O)c12`: the growth was 92.1%.

With `COc1ccc2[nH]c3nc4cnccc4cc3c2c1`, the growth is 117%.

As for `NC(N)=Nc1ccc(Nc2cccc(Oc3ccc(Cl)c(C(F)(F)F)c3)c2)cn1`, the growth is 8.19% (active).

`CNCc1ccccc1CN(CC(=O)Nc1ccc2c(c1)CC1(C2)C(=O)Nc2ncccc21)C(=O)C(C)(C)C` (stereo not given): the growth is 107%.

Take `COc1ccc(C2C=C(c3ccc(OC)c(OC)c3)N=C3SC=C(C)N32)c(Br)c1` (stereo not given): the growth is 95.9%.

`N#C/C(=C\c1ccc(-c2cccc(C(F)(F)F)c2)o1)c1nc(-c2ccco2)cs1`: the growth is -37% (active).

For the molecule `O=C(O)c1ccccc1NCc1ccco1`, the growth is 95%.

As for `COc1cc(-c2cc(-c3nc4ccc(Cl)cc4[nH]3)[nH]n2)cc(OC)c1OC`, the growth is 35.9%.

In the case of `COc1ccc2c(c1)C(C)Cc1c(Cl)ncnc1N2C` (stereo not given), the growth was -47.7% (active).

With `C=C1C(=O)O[C@H]2[C@H]1CC/C(C=Nc1c(N)cc(C(F)(F)F)cc1C(F)(F)F)=C\CC[C@@]1(C)O[C@@H]21`, the growth was -58.1% (active).

`CC1NC(C)c2ccc3ccccc3c2O1` (stereo not given): the growth was 109%.

Consider `N#Cc1cccc(-c2nc3ccccn3c2NCCN2CCOCC2)c1`, for which the growth was 111%.

Regarding `COc1c(C)c(C)c(OC)c2c1[nH]c(=O)c1c3cccnc3cn21`, the growth is 114%.

In the case of `O=C(CN1CCN(c2cc3c(cc2F)c(=O)c(C(=O)O)cn3C2CC2)CC1)Nc1nc(-c2ccc(Cl)cc2)cs1`, the growth is 21.7%.

Turning to `NC(=O)c1cccc(N2Cc3ccccc3OC3=C2C(=O)c2c(O)ccc(O)c2C3=O)c1`, the growth is -21.4% (active).

In the case of `CC(C)N1C(=O)/C(=C2\SC(=S)N(C(C)C)C2=O)SC1=S`, the growth is 97.1%.

As for `O=C1Nc2c(ccc(Cl)c2Cl)/C1=C/c1ccccn1`, the growth was 50.6%.

On to `CCn1cc(C(=O)O)c(=O)c2cc(F)c(N3CCN(CC(=O)Nc4ccc(S(=O)(=O)Nc5nccc(C)n5)cc4)C(C)C3)c(F)c21` (stereo not given), for which the growth was 96.4%.

For the molecule `O=C1C(=O)c2c(nc3ccc(Br)cn23)-c2ccccc21`, the growth was -58% (active).

Take `N[C@@H]1CCN(C(=O)c2cc3cc(Cl)c(F)c(F)c3[nH]2)C1`: the growth was 81.6%.

On to `N#Cc1nc(-c2ccccc2)oc1S(N)(=O)=O`, for which the growth was 41.1%.

`C=C1C(=O)O[C@H]2[C@H]1CC/C(COC(=O)C(=O)c1c[nH]c3ccc(Cl)cc13)=C\CC[C@@]1(C)O[C@@H]21`: the growth was -67.3% (active).

Take `Oc1ccccc1-c1nnco1`: the growth is 88.7%.

In the case of `Oc1ccc(N=Cc2ccccc2O)cc1`, the growth was 93.3%.

With `O=C(CCCCCCNC(=O)C(O)(O)C(F)(F)F)Nc1ccc(Cl)cc1`, the growth is 16.9%.

As to `COc1ccc2c(c1)[nH]c(=O)c1c3cccc(F)c3cn21`, the growth is 51.8%.

Consider `O=C(CSc1nc2ccccc2c(=O)n1CCc1ccccc1)Nc1ccc(S(=O)(=O)Nc2ccc(Cl)nn2)cc1`, for which the growth was 103%.

For the molecule `S=c1[nH]cccc1-c1nnc2n1Nc1nc3ccccc3cc1CS2`, the growth is 102%.

Regarding `O=C(NCCCNC(=O)OCc1ccc2c(Br)cc(Br)c(O)c2n1)OCc1ccc2c(Br)cc(Br)c(O)c2n1`, the growth is -72% (active).

With `CCCCCCCCCCCCCCCCCCOP(=O)([O-])OC1CC[N+](C)(C)CC1`, the growth was 0% (active).

For the molecule `Cc1ccc2c(c1)CC(O)CC1C(=O)N(CCO)CC(=O)N21` (stereo not given), the growth is 96%.

Regarding `CS(=O)(=O)N1CCc2c(-c3cnc(N)nc3)nc(N3CCOCC3)nc21`, the growth is -27.9% (active).

With `OC(c1ccccc1)c1nnc(SCc2ccccc2)n1Cc1ccccc1` (stereo not given), the growth was 88.5%.

Regarding `N#Cc1c(N)nc(Nc2nc3ccccc3[nH]2)nc1-c1ccc(Cl)cc1`, the growth is 111%.

With `CC1(C)NCCC[C@]2(C)[C@H]3CC[C@@H]4[C@H]5[C@H](C(=O)/C=C/c6ccccn6)CC[C@]5(CO)CC[C@@]4(C)[C@]3(C)CC[C@@H]12`, the growth was 5.83% (active).

On to `O=P(O)(O)OCC1OC(n2cnc3c(NCc4ccco4)ncnc32)C(O)C1O` (stereo not given), for which the growth was -67% (active).

Consider `CN1CCN(Cc2ccc(NC(=O)c3nc4ccc5[nH]ncc5c4c4c3CCCC4)cc2C(F)(F)F)CC1`, for which the growth is -92.9% (active).

Regarding `c1ccc2c(c1)Cc1ccccc1N2CCN1CCCCC1`, the growth was 99.4%.

(Values after PubChem BioAssay (NCI).)
